Our source for the TetR repression strength values is a collection of fitness landscapes (doi:10.1038/s41467-024-54723-y).

The full ranking holds about 18,000 sequences; the median of “TetR repression strength (sort-seq, GFP reporter)” is about 0.23, and the highest 2% start at about 0.68. Shown is part of a subset that was picked to be rich in the highest values.

Chain of TetR (class B, Tn10) (P04483 whole entry): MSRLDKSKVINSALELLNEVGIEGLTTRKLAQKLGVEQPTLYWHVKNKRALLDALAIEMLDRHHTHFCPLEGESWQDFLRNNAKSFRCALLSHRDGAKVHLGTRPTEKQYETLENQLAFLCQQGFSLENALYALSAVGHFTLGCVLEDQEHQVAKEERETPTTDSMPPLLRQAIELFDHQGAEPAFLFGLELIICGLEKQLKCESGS

The target of this experiment is TetR (class B, Tn10) (UniProt P04483). The experiment in a line: TetR repression strength (sort-seq, GFP reporter) (relative to tetO2 = 1); higher = stronger repression. To be noted: E. coli. The method in brief:
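E. coli SIG10-MAX carried a low-copy plasmid library with eight randomized operator positions between a constitutive promoter and sfGFP, with TetR constitutively expressed. Cells grew 5 h at 37 °C in LB with 50 µg/mL chloramphenicol, then 10^6 cells were FACS-sorted into 13 fluorescence bins, each Illumina-sequenced. Repression strength is the top bin index plus one minus the read-weighted mean bin, divided by the wild-type operator value. Three independent transformations; variants with ≥30 reads in all replicates and CV ≤0.5 were averaged.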
TCCCCAAGAGTCTTGGAGA had a TetR repression strength of 0.193.
In turn, TCCCTGAAAGTCACGGAGA gave a TetR repression strength of 0.337.
For TCCCTATCAGTAGGCGAGA, the TetR repression strength was 0.414.
TCCCGAACAGTGGGTGAGA returned a TetR repression strength of 0.949.
The result for TCCCATGGAGTCGGTGAGA reads 0.0966.
Sequence TCCCTATCAGTCATTGAGA yielded a TetR repression strength of 0.708.
In turn, TCCCGTTCAGTGCTTGAGA had a TetR repression strength of 0.367.
For the sequence TCCCGGGGAGTGGGCGAGA, the TetR repression strength was 0.225.
For TCCCGGAGAGTAGCGGAGA, the TetR repression strength turned out to be 0.287.
On to TCCCTATCAGTTACTGAGA, for which the TetR repression strength turned out to be 0.698.
For TCCCTACAAGTCATCGAGA, the TetR repression strength turned out to be 0.309.
TCCCGGTCAGTCTGTGAGA showed a TetR repression strength of 0.287.
Consider TCCCTGATAGTTGGCGAGA, for which the TetR repression strength was determined as 0.317.
As to TCCCGGTCAGTGGCCGAGA, the TetR repression strength is 0.523.
Sequence TCCCTGATAGTCGAAGAGA came in with a TetR repression strength of 1.14.
Take TCCCGAGAAGTGCCAGAGA: the TetR repression strength came out at 0.312.
For the sequence TCCCCATCAGTTCCTGAGA, the TetR repression strength was found to be 0.721.
Sequence TCCCGGGGAGTGCTGGAGA registered a TetR repression strength of 0.359.
TCCCTAACAGTGAGTGAGA registered a TetR repression strength of 0.514.
With TCCCGTTCAGTTGCTGAGA the figure was 0.512; with TCCCGCCAAGTCCCGGAGA, 1.1.
TCCCCTTGAGTATGCGAGA came in with a TetR repression strength of 1.05.
The result for TCCCGGAAAGTAGGCGAGA reads 0.0444.
The result for TCCCCAGAAGTGGTAGAGA reads 0.255.
Consider TCCCACTTAGTGACAGAGA, for which the TetR repression strength turned out to be 0.396.
TCCCCCACAGTGTAAGAGA registered a TetR repression strength of 0.183.
In turn, TCCCTATTAGTTGGGGAGA returned a TetR repression strength of 0.483.
Consider TCCCCGAGAGTGAGGGAGA, for which the TetR repression strength stood at 0.129.
The result for TCCCGGTGAGTTGTCGAGA reads 0.355; that for TCCCGGGCAGTGGGCGAGA, 0.253.
Take TCCCTGACAGTCGGTGAGA: the TetR repression strength is 0.106.
Take TCCCAGGGAGTGCCGGAGA: the TetR repression strength came to 0.19.
TCCCCATCAGTGCTGGAGA returned a TetR repression strength of 0.157.
In turn, TCCCGTTGAGTGTTTGAGA yielded a TetR repression strength of 0.13.
As for TCCCTTTTAGTGTATGAGA, the TetR repression strength came out at 0.271.
With TCCCGTGGAGTGTTGGAGA the figure was 0.325; with TCCCGCTCAGTGGTAGAGA, 0.428.
With TCCCCACTAGTACGTGAGA the figure was 0.363; with TCCCGTTTAGTGTTTGAGA, 0.0592; with TCCCAAGAAGTAGGTGAGA, 0.23.
Sequence TCCCAACGAGTCAACGAGA displayed a TetR repression strength of 0.366.
On to TCCCGCAAAGTCAGGGAGA, for which the TetR repression strength stood at 0.273.
With TCCCGCGTAGTGTACGAGA the figure was 0.108; with TCCCTATGAGTGATAGAGA, 0.765; with TCCCTAGCAGTAGTAGAGA, 0.681.
Regarding TCCCTTAGAGTCCTGGAGA, the TetR repression strength was determined as 0.0777.
Sequence TCCCGCTAAGTTAGGGAGA returned a TetR repression strength of 0.286.
The sequence TCCCTGTCAGTTACTGAGA registered a TetR repression strength of 0.327.
For TCCCACATAGTGGTAGAGA, the TetR repression strength turned out to be 0.199.
In the case of TCCCAACGAGTCGACGAGA, the TetR repression strength turned out to be 0.696.
With TCCCCTTAAGTGTATGAGA the figure was 0.348; with TCCCTTTAAGTGCTGGAGA, 0.3; with TCCCAATCAGTTTAAGAGA, 0.368.
TCCCGTGTAGTGTTAGAGA gave a TetR repression strength of 0.24.
The result for TCCCGTCAAGTGGATGAGA reads 0.109; that for TCCCAGATAGTCGCGGAGA, 0.108.
TCCCTATGAGTTTAAGAGA yielded a TetR repression strength of 1.03.
In turn, TCCCGGCGAGTGGTAGAGA registered a TetR repression strength of 0.306.
With TCCCACGGAGTCTGGGAGA, the TetR repression strength was 0.0855.
The result for TCCCCATCAGTTCATGAGA reads 0.401.
With TCCCGGGGAGTTACGGAGA the figure was 0.447.
On to TCCCCTAGAGTGCGCGAGA, for which the TetR repression strength came out at 0.901.
The result for TCCCCTTCAGTGGAGGAGA reads 0.65; that for TCCCGGTGAGTGACCGAGA, 0.207.
TCCCTATGAGTGGTGGAGA: the TetR repression strength was found to be 0.119.
In turn, TCCCCTGGAGTTGGGGAGA had a TetR repression strength of 1.09.
With TCCCGGCTAGTAGCAGAGA the figure was 0.0201; with TCCCTGTGAGTGACGGAGA, 0.115.
As to TCCCTAAGAGTGATGGAGA, the TetR repression strength was 0.243.
The sequence TCCCGGACAGTGTAGGAGA gave a TetR repression strength of 0.295.
TCCCAGCGAGTCCAGGAGA displayed a TetR repression strength of 0.27.
Turning to TCCCTCATAGTATGTGAGA, the TetR repression strength was determined as 0.257.
With TCCCAGCTAGTGAGTGAGA the figure was 0.716; with TCCCTTTCAGTGATGGAGA, 0.574; with TCCCTAGTAGTAGCTGAGA, 0.307.
With TCCCTATCAGTCCCAGAGA the figure was 1.18.
Regarding TCCCGTGAAGTACGCGAGA, the TetR repression strength amounted to 0.217.
For the sequence TCCCTAGCAGTGATCGAGA, the TetR repression strength is 0.659.
With TCCCATCCAGTGATAGAGA the figure was 0.626; with TCCCAGCGAGTAGAAGAGA, 0.334.
With TCCCAACCAGTAATGGAGA, the TetR repression strength amounted to 0.713.
As to TCCCCGTTAGTGTCGGAGA, the TetR repression strength came out at 0.137.
In turn, TCCCCGGTAGTTTGAGAGA came in with a TetR repression strength of 0.302.
In the case of TCCCCAGCAGTGGGCGAGA, the TetR repression strength came out at 0.125.
With TCCCCAGAAGTGCGTGAGA the figure was 0.0661; with TCCCTATTAGTGTGTGAGA, 0.219; with TCCCGAGCAGTGATCGAGA, 0.708.
Take TCCCAAGAAGTGAAAGAGA: the TetR repression strength turned out to be 0.2.
Take TCCCAGTAAGTGTCGGAGA: the TetR repression strength came to 0.811.
Take TCCCTCAGAGTGATAGAGA: the TetR repression strength amounted to 0.342.
Regarding TCCCGATAAGTCGTCGAGA, the TetR repression strength came to 0.0276.
As for TCCCAATCAGTAACGGAGA, the TetR repression strength came to 0.802.
With TCCCTATCAGTGGTAGAGA the figure was 1.01; with TCCCGTCGAGTTAAGGAGA, 0.815.
For TCCCTTATAGTGTAGGAGA, the TetR repression strength turned out to be 0.0398.
Regarding TCCCATATAGTGTACGAGA, the TetR repression strength worked out at 0.0769.
With TCCCGGTCAGTGAAAGAGA the figure was 0.692; with TCCCATTGAGTGCACGAGA, 0.443; with TCCCTGCGAGTTCGTGAGA, 0.297.
Take TCCCTTTAAGTAAGTGAGA: the TetR repression strength is 0.247.
TCCCGCCGAGTAGGCGAGA had a TetR repression strength of 0.34.
With TCCCGATCAGTAGACGAGA the figure was 0.237.
With TCCCGTCCAGTGCTGGAGA, the TetR repression strength turned out to be 0.212.
TCCCATATAGTTAGCGAGA showed a TetR repression strength of 0.247.
